Assay outcomes from PubChem.
In the library only some 10% were active in any assay of this set; here they are far more common.
JMJD2A Tudor inh – qHTS Assay for Inhibitors of JMJD2A-Tudor Domain. Lysine-specific demethylase 4A (Homo sapiens), O75164. Potency, µM (highest dose often 114 µM), inactives show top-dose activity change, negative = inhibition, most hits filed as inhibitors. AlphaScreen JMJD2A-Tudor / H3K4me3 peptide binding. hit rate 4.4% among 390,000; further: on the % scale 0 is the no-effect control and ±100 the full control effect; nearly all actives have a fitted effect of over 50% in size
BAZ2B inh – qHTS Assay for Inhibitors of BAZ2B; AlphaScreen BAZ2B-H3K14Ac peptide displacement; hit rate 4.4% among 360,000; Potency, µM (series often up to 114 µM), for inactives: at the highest dose activity change, negative = inhibition, actives largely listed as inhibitors; Bromodomain adjacent to zinc finger domain protein 2B (Homo sapiens), Q9UIF8; further: on the % scale 0 is the no-effect control and ±100 the full control effect; nearly all actives have a fitted effect of over 60% in size
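BAZ2B 50 nM plus b-H3(5-23)K14Ac 50 nM, PBS pH 7.4/0.01% Tween-20, 30 min RT; compound added (max 110 uM), 30 min RT; streptavidin donor/Ni-chelate acceptor beads 10 ug/mL final, 20 min dark; AlphaScreen read.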
G9a block – qHTS Assay for Inhibitors of Histone Lysine Methyltransferase G9a | AID 504332, 2011 | Histone-lysine N-methyltransferase EHMT2 (Homo sapiens), Q96KQ7 | hit rate 8.8% among 350,000 | G9a H3K9 monomethylation, AlphaScreen, 2 h | Potency, µM (series often up to 102 µM), inactives show top-dose activity, negative = inhibition, usual class: inhibitors; further: on the % scale 0 is the no-effect control and ±100 the full control effect; nearly all actives have a fitted effect of over 75% in size
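AlphaScreen read-out: biotin-H3K9 peptide (500 nM) methylation by 20 nM enzyme with 20 uM SAM, 2 h at room temperature after 15 min compound preincubation; anti-monomethyl H3K9 antibody plus donor/acceptor beads, 10 min dark.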
GLS inhibitor – qHTS for Inhibitors of Glutaminase (GLS) | Glutaminase kidney isoform, mitochondrial (Homo sapiens), O94925 | GLS enzymatic activity, qHTS titration | Potency, µM (highest dose often 45.5 µM), for the others: at the top dose activity change, negative = inhibition, usual class: inhibitors | hit rate 0.21% among 410,000 | AID 624170, 2012; further: on the % scale 0 is the no-effect control and ±100 the full control effect
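Enzyme dispensed in phosphate buffer (45 mM, pH 8.2, 0.02% Tween-20), compounds pinned in, then 1 mM L-glutamine solution and the glutamate oxidase–HRP–Amplex Red mix added; fluorescence read immediately and again after 30 min at room temperature.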
HP1b chromo inh – HTS for Inhibitors of HP1-beta Chromodomain Interactions with Methylated Histone Tails | Chromobox protein homolog 1 (Homo sapiens), P83916 | AlphaScreen HP1-beta / biotin-H3K9me3 peptide binding | Potency, µM (titrated, usually from 114 µM), for the others: at the highest dose activity change, negative = inhibition, hits mostly inhibitors | hit rate 0.56% among 390,000 | AID 540317, 2011; further: nearly all actives have a fitted effect of over 70% in size
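HP1-beta protein (50 nM final) preincubated 30 min at room temperature with biotinylated H3(1-18)K9me3 peptide (50 nM) in PBS pH 7.4, 0.01% Tween-20, then compound added for 30 min. AlphaScreen streptavidin donor/nickel chelate acceptor beads (10 ug/mL final), 30 min dark, luminescence read.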
An asterisk follows results filed as active; ? = inconclusive; . = no result given; ! = not active in a repeat; [ ] = remark or other dose. The call rests on the fitted dose curve; in most records, active means well fitted curve in the direction sought with a large enough effect; inconclusive means small, poorly fitted or top-dose-only effect, or another doubt; inactive means no such curve, though single readings can be large; an effect the other way counts as inactive or inconclusive. Potency means the concentration at half of the fitted maximal effect.

SMILES | JMJD2A Tudor inh | BAZ2B inh | G9a block | GLS inhibitor | HP1b chromo inh
O=[N+]([O-])c1ccc(C2=NN(c3ccccc3)C(c3ccco3)C2)cc1 (stereo not given) | ? | -33% | ? | -15% | ?
CC(C)OCCCn1c(=S)[nH]c2ncccc2c1=O | ? | -7% | 50µM* | -18% | -6%
Cc1ccc(N2NC(=O)/C(=C\c3cc4c(cc3[N+](=O)[O-])OCO4)C2=O)cc1C | ? | 45µM* | 25µM* | ? | ?
CCCCNc1cc(NC(C)=O)cc2cc(OC)c(OC)cc12 | ? | -36% | 45µM* | -2% | -15%
OCc1c[nH]c2ccccc12 | -29% | -11% | 13µM*! | 4% | 43%
COc1ccc(-c2csc(NC(=O)c3ccoc3C)n2)cc1 | -14% | ? | 50µM* | 0% | 0%
COc1cccc(=O)c2c(C)n(-c3cc(C)cc(C)c3)c(C)c12 | ? | ? | ? | -3% | -12%
COC(=O)c1ccccc1NC(=O)N1CCN(c2ccccc2)CC1 | -15% | -27% | -5% | 0% | 6%
COc1ccccc1NC(=O)CN1CCN(CC(=O)Nc2ccccc2F)CC1 | -10%[11.4 µM] | . | . | 11% | 46%
COc1ccc(C(NC(=O)C(C)(C)C)NC(=O)C(C)(C)C)cc1 | -3% | 9% | 17%[59 µM] | -11% | 28%
O=[N+]([O-])c1ccc(N=Nc2c(O)[nH]c3ccc(F)cc23)cc1 | ? | -32% | 40µM* | 4% | -39%
O=C(NC(=S)Nc1cccc(S(=O)(=O)NC2=NCCC2)c1)c1cc(-c2ccco2)nc2ccccc12 | -36% | ? | 40µM* | -10% | ?
CCn1cc(C2=NOC(C(=O)O)C2)c(C)n1 (stereo not given) | -3% | -4% | -6%[59 µM] | -2% | 14%
OCCN1CCN(Cc2cc(Cl)c3cccnc3c2O)CC1 | 13µM* | 7.9µM* | 50µM* | 8% | 4%
COc1ccc(-c2nc(NC(=O)c3ccco3)sc2C)cc1 | . | . | . | -1% | .
Cc1nc(N2CCCCC2)sc1C(=O)c1cccc([N+](=O)[O-])c1 | ? | 40µM* | ? | -1% | ?
NC(=S)N/N=C/c1ccc(-c2cc(Cl)ccc2Cl)o1 | ? | -2% | -6% | 2% | -9%
CCC(=O)Nc1ccc2c(c1)nc1n2CCN(C2CCCCC2)C1 | -31% | ? | ? | -12% | 4%
CC[C@]12C(=O)N(C)C[C@H]([C@@H]3C(=O)N(Cc4ccccc4)C(=O)[C@@H]31)N2C(=O)c1ccc(Br)cc1 | -10% | . | . | 1% | ?
COc1ccc(NCc2nn(CC(=O)c3ccc(Br)cc3)c3[n+]2CCCCC3)cc1 | 45µM* | 35µM* | 35µM* | ? | -17%
N=c1sccn1CC(=O)N1CCc2ccccc21 | -8% | -2% | ? | -1% | 28%
CSCC[C@H](NC(=O)OC(C)(C)C)C(=O)N1CCC(C(=O)N[C@@H](C)C(=O)NC(C)c2ccccc2)CC1 (stereo not given in full) | -22% | 35% | . | -2% | 49%
CCN(Cc1ccccc1)C(=O)CCS(=O)(=O)c1ccc2c(c1)NC(=O)CO2 | -24% | -16% | 9% | 4% | -10%
COc1ccc(S(=O)(=O)N2CCCC2CNC(=O)C(=O)Nc2ccc(C)cc2)cc1 (stereo not given) | -11% | 10% | 6%[0.501 µM] | -5% | 11%
Cc1cc(C)c2nc(SCC(=O)N3CC(=O)Nc4ccccc43)c(C#N)cc2c1 | -2%[57.1 µM] | -3% | 10µM* | 4% | 46%
SMILES | JMJD2A Tudor inh | BAZ2B inh | G9a block | GLS inhibitor | HP1b chromo inh
CC1Cc2ccccc2N1Cc1ccc([N+](=O)[O-])cc1 (stereo not given) | 45µM* | 35µM* | 40µM* | -6% | 32µM*
CCC1(C)CC(=O)N(c2ccc(F)c(Cl)c2)C(=O)C1 | 13% | -7% | -8% | -18% | 37%
CC1(C)S[C@@H]2[C@H](NC(=O)Cc3ccccc3)C(=O)N2[C@@H]1C(=O)O | . | . | 25%[59 µM] | 13µM* | .
CCOC(=O)Cc1csc(SCn2nnc3ccccc3c2=O)n1 | 1% | 29% | 45µM* | -5% | 53%
Cc1cc(-c2ccc(N=Nc3c(S(=O)(=O)O)cc4cc(S(=O)(=O)O)cc(N)c4c3O)c(C)c2)ccc1N=Nc1c(S(=O)(=O)O)cc2cc(S(=O)(=O)O)cc(N)c2c1O | . | 1.4µM* | ? | 16% | .
CCc1c(O)nc(SCC(=O)Nc2ccc(C)cc2)n(C2CCCCC2)c1=O | -17% | ? | ? | -6% | 13%
Cc1nn(CC(=O)Nc2ccc(N3CCOCC3)cc2)c(C)c1[N+](=O)[O-] | -35% | . | . | 3% | 14%
Cc1nn(Cc2c(F)c(F)c(F)c(F)c2F)c(C)c1NC(=O)c1cccc(COc2ccc(Cl)cc2)c1 | -10% | -2%[57.1 µM] | -32% | 5% | 23%
Nc1nc(-c2ccc(Oc3ccccc3)cc2)c(CC(=O)O)s1 | -22% | -24% | 32µM* | 7% | 15%
COC(=O)COc1ccccc1C(N)=O | 14% | 8% | 20% | . | 44%
Cc1ccc(OCCN2CCN(c3nc(NCc4ccco4)c4ccccc4n3)CC2)cc1 | 56µM* | ? | ? | -5% | -34%
O=C(OCc1ccc([N+](=O)[O-])cc1)c1cc(=O)c2ccccc2o1 | -8% | -1% | 50µM* | 2% | 18%
Cc1cc(-n2c(C)cc(C(=O)CN3C(=O)NC4(CCCCC4C)C3=O)c2C)no1 (stereo not given) | -25% | -24% | ? | 2% | 9%
c1ccc(-c2ccc(-c3cnc4n3CCCCC4)cc2)cc1 | 56µM* | 50µM* | 18µM* | -15% | -43%
c1coc(-c2nc(-c3ccco3)c(-c3ccco3)nc2-c2ccco2)c1 | 7.9µM* | 28µM* | 11µM* | 13µM* | ?
Cn1c(SCC(=O)NC(=O)CN2CCCC2=O)nnc1-c1ccc(F)cc1 | 10% | -1% | 8% | -10% | 28%
C/C(=N\NC(=O)CSCc1ccc([N+](=O)[O-])cc1)c1ccccc1 | -16% | 5% | -31% | 2% | 6%
CCc1ccc2[nH]c(=O)c(C(c3nnnn3Cc3ccco3)N3CCC(C)CC3)cc2c1 (stereo not given) | -34% | 5% | 56µM* | -2% | 10%
CCOc1ccc(NC(=O)COC(=O)c2cc(=O)c3ccccc3o2)cc1 | -5% | 10% | 20µM* | -12% | 48%
CC(C)CN1C(=O)c2ccccc2C1(O)Cc1ccccc1 (stereo not given) | 5% | 21% | 8.9µM* | 4% | 50%
NC(=O)c1ccsc1NC(=O)c1ccc(N2CCCC2=O)cc1 | -22% | -30% | 45µM* | -6% | 17%
CCOC(=O)c1c(C)n(CCNC(C)=O)c2ccc(O)cc12 | -14% | -2% | -3% | -26% | 16%
COc1ccc2c(c1)oc(=O)c1cc(OC)ccc12 | -24% | ? | -17%[59 µM] | 1% | 14%
